Several values for one entry are separate records, joined by “and”; a condition that tells them apart may be missing. Equal entries are not always repeated. This is part of a sample that, as a whole, favours compounds with a hit. Of some 83,000 tested, about 20% had one in any assay.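 Results are percent growth after 48 hours of single-concentration exposure. 100 means growth as in untreated cells, lower positive values show inhibition; negative values down to -100 show cell death.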 Activity calls are given as the source filed them. How the source made its calls: active means growth percent below 10; inactive means the rest.

The subject of the experiment is HL-60(TB) leukemia. In words: NCI-60 one-dose screen, 48 h (100 = growth as untreated, 0 = no growth, -100 = all killed). The conditions noted are these: 10 µM unless noted.
Take `CS(=O)(=O)OCCN(CCOS(C)(=O)=O)c1ccc(/C=N/Nc2ccc([N+](=O)[O-])cc2[N+](=O)[O-])cc1`: the growth is 71.6% (inactive).

In the case of `Nc1c(C(=O)c2ccc(F)cc2)sc2nc3c(cc12)CCCC3`, the growth was 70.2% (inactive).

Take `CN1C(=O)C(N=Nc2ccc([N+](=O)[O-])cc2)SC1=S` (centres undefined): the growth is -4.43% (active) and -10.4% (active).

In the case of `Cc1cc(N2CCC(N3CCCC3)CC2)nc(/N=C(\N)Nc2ccc(Cl)c(Cl)c2)n1`, the growth was 90.4% (inactive).

For `CCOc1ccc(NC(=O)CSc2oc(-c3ccccc3)nc2S(=O)(=O)c2ccc(F)cc2)cc1`, the growth was 65.2% (inactive).

On to `Cc1ccc(S(N)(=O)=O)cc1Cl`, for which the growth was 79.8% (inactive).

As for `CCOC(=O)C1=CC(=O)CC(C)(C)O1`, the growth is 53.2% (inactive) and 69.6% (inactive).

On to `CC(C)c1c(C(=O)Nc2ccccc2)c(-c2ccccc2)c(-c2ccc(F)cc2)n1CC[C@@H]1CC=CC(=O)O1`, for which the growth is -27.9% (active).

For the compound `Clc1ccc(-c2nnc(COc3ccc(C4=NNC(c5ccco5)C4)cc3)o2)cc1` (centres undefined), the growth was 79.6% (inactive).

As for `O=C1Nc2ccccc2/C1=C/c1cn(C(=O)c2c(Cl)cccc2Cl)c2ccccc12`, the growth was 72.1% (inactive).

In the case of `Cn1cnc([N+](=O)[O-])c1Sc1nc(N)nc2nc[nH]c12`, the growth is 59.9% (inactive).

Turning to `CC1(/C=N/NC(N)=S)NC(=O)NC1=O` (centres undefined), the growth is 86.8% (inactive).

For the compound `C[n+]1ccc(Nc2ccc(NC(=O)c3ccc(Nc4cc[n+](C)c5ccc(N)cc45)cc3)cc2)cc1`, the growth was 82.3% (inactive).

As to `CN(C)CCC(=O)Nc1ccc(-n2cc(-c3cccc(NC(=S)Nc4cccc(-c5cn(-c6ccc(NC(=O)CCN(C)C)cc6)nn5)c4)c3)nn2)cc1`, the growth was 94% (inactive).

For the compound `COc1cccc(C(=O)NNc2nc(N3CCN(C4CCCCC4)CC3)nc(N3CCN(C(c4ccccc4)c4ccccc4)CC3)n2)c1`, the growth was 18.5% (inactive).

As for `CC1=CC(O)C2CC1C2(C)C` (centres undefined), the growth is 100% (inactive) and 73.7% (inactive).

For `CO[C@H](C(=O)[C@@H](O)[C@@H](C)O)[C@@H]1Cc2cc3cc(OC4CC(OC5CC(O)C(O)C(C)O5)C(O)C(C)O4)c(C)c(O)c3c(O)c2C(=O)[C@H]1OC1CC(OC2CC(OC3CC(C)(O)C(O)C(C)O3)C(O)C(C)O2)C(O)C(C)O1` (some centres undefined), the growth was 3.88% (active).

As to `CCN1CC(=O)N(/N=C2\C(=O)Nc3ccccc32)C1=S`, the growth was 82.7% (inactive).

In the case of `CC1(CO)CCCC12OCCO2` (centres undefined), the growth is 105% (inactive).

Consider `COc1cc(OC)cc(-c2cncn2-c2ccc(-c3nc4cc(OC)cc(OC)c4s3)cc2)c1`, for which the growth is 41% (inactive).

With `O=C(O)C1CCCN1C(=O)OCc1ccccc1` (centres undefined), the growth is 102% (inactive).

In the case of `O=C(CC(SCc1ccccc1)c1ccccc1)c1ccccc1` (centres undefined), the growth is 66.7% (inactive).

`CN1CCN(Cc2ccc(NC(=O)c3nc4ccc5[nH]ncc5c4c4c3CCC4)cc2C(F)(F)F)CC1`: the growth was -59.1% (active).

`Cc1nc(/N=C(\N)NC(=O)Nc2cccc([N+](=O)[O-])c2)sc1C`: the growth is 39.5% (inactive).

As for `Cn1c(=O)n(-c2ccc(C(C)(C)C#N)cc2)c2c3cc(-c4cnc5ccccc5c4)ccc3ncc21`, the growth was 10.3% (inactive) and -11.9% (active).

Take `O=CC1(C2(C=O)c3ccccc3-c3ccccc32)c2ccccc2-c2ccccc21`: the growth was -52.3% (active).

As for `CCCCC(=O)c1ccco1`, the growth is 103% (inactive).

For `COc1ccc(NC(=O)c2cccc(-c3cc(=O)c4c(O)c(OC)c(OC)cc4o3)c2)cc1`, the growth was 130% (inactive).

On to `O=C1CCN(Cc2ccccc2)C(=S)N1`, for which the growth was 86.8% (inactive) and 113% (inactive).

For `COc1ccc(C(=O)c2no[n+]([O-])c2C(=O)c2ccc(OC)cc2)cc1`, the growth was -79.7% (active).

As for `O=[N+]([O-])c1ccc2c(N=Nc3ccc4ccccc4c3O)c(O)cc(S(=O)(=O)O)c2c1`, the growth was 108% (inactive).

Regarding `COc1ccc(OC)c(Nc2nc(-c3c(C)nc4sccn34)cs2)c1`, the growth was 67.9% (inactive).

Turning to `CCN(Cc1ccc(CN(CC)C(=O)C(Br)Br)cc1)C(=O)C(Br)Br`, the growth is 13.1% (inactive).

For `CCCNC(=O)Nc1ccc2cc3ccc(NC(=O)NCCC)cc3nc2c1`, the growth is 74.9% (inactive).

Take `Cn1ncc2c(Nc3ccc(O)cc3)nc(Cl)nc21`: the growth is 95.1% (inactive).

As to `CCN1C(=O)N[C@H]2[C@@H]3NC(=O)c4ccc(Cl)n4[C@@H]3C[C@]21O`, the growth was -20.6% (active).

In the case of `CCOC(=O)c1nnn(C(Cc2ccccc2Cl)C(=O)OCC)c1C` (centres undefined), the growth is 96.5% (inactive).

As for `CCN(CC)CCOC(=O)c1cccnc1`, the growth is 101% (inactive).

`CC(=O)Nc1nc(C)c(C(=O)NN)s1`: the growth was 117% (inactive).
